Data: the supplement of paper PMC10849652
About 8,800 targets were measured; listed, in parts, are those with a hit and a random draw of the rest. About 0.5% of all pairs of compound and target were hits.

Experiments:
Assay in all cases: log2 fold change, soluble protein after heating vs DMSO (PISA); higher = thermal stabilisation; K562 lysate, 10 uM; active = over 0.2 and 3.5 SD of the protein, either way, in both replicates (recomputed)
[1] = compound: C1=CC=C(C=C1)[C@H](COC2=CC3=C(C=C2)NC(=O)N3)NC(=O)C4=CC=CN(C4=O)CC5=CC(=C(C=C5)F)F
Summary of the method: (§1)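 Log-two fold change in thermal stability relative to solvent controls is reported from duplicates. For each sample, crude K562 extract from dounce-homogenised pellets in PBS pH 7.4 with 1 mM MgCl2, at 1 mg/mL protein, was treated with 10 μM compound for 30 min. Aliquots heated for 3 min across 48°C-58°C were pooled, brought to 0.5% NP-40 at 4°C and cleared at 21,000xg for 90 min. The supernatant was quantified by TMTpro 16plex LC-MS/MS with channel sums equalised.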

[2] = compound: CC1=C(SC2=C1C(=N[C@H](C3=NN=C(N32)C)CC(=O)N)C4=CC=C(C=C4)Cl)C
Summary of the method: as §1

[3] = compound: CC1=C2C(=CC=C1)N=C(N(C2=O)C3=CC=CC=C3C)CN4C=NC5=C(N=CN=C54)N
Summary of the method: as §1

[4] = compound: Cc1sc2c(c1C)C(c1ccc(Cl)cc1)=N[C@@H](CC(=O)OC(C)(C)C)c1nnc(C)n1-2
Summary of the method: as §1

[5] = compound: c1ccc([C@@H]2C[C@H]2NC2CCNCC2)cc1
Summary of the method: as §1

Measured: log2 fold change

TCF3 (UniProt P15923)
Chain of UniProt P15923 (P15923 whole entry, looked up): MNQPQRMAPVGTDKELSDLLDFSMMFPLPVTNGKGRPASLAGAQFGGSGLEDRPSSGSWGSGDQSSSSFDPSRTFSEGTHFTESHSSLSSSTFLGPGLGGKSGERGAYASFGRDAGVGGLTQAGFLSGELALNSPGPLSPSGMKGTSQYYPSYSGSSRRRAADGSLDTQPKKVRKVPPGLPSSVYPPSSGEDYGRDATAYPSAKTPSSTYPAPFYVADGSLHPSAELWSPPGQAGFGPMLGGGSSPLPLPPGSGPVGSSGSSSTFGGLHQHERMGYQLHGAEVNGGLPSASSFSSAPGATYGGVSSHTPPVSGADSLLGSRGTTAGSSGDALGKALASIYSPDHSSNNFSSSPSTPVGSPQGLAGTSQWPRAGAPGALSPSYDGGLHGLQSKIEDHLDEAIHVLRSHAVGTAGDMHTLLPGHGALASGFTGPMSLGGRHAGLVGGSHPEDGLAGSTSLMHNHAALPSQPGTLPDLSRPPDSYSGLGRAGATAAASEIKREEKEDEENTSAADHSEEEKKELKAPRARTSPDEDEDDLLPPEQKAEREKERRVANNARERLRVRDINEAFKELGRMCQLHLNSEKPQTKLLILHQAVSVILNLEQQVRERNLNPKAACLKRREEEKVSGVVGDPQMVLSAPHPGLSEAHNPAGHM
inactive: [1] -0.029 | [2] 0.006 | [3] -0.004 | [4] -0.032 | [5] -0.08

TTMP isoform 3 (UniProt Q5BVD1)
Chain of UniProt Q5BVD1 (Q5BVD1 whole entry, looked up): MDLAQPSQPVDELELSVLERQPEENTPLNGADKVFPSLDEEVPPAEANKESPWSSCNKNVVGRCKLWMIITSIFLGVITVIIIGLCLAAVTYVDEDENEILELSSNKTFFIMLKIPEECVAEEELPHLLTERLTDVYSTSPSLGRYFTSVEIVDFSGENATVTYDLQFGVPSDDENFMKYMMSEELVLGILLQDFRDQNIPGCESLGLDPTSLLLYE
inactive: [1] -0.051 | [2] 0.091 | [3] 0.135 | [4] -0.148 | [5] -0.498

TRNAU1AP (UniProt Q9NX07)
inactive: [1] -0.068 | [2] -0.008 | [3] 0.195 | [4] -0.025 | [5] -0.048

TMEM87B (UniProt Q96K49)
Chain of UniProt Q96K49 (Q96K49 whole entry, looked up): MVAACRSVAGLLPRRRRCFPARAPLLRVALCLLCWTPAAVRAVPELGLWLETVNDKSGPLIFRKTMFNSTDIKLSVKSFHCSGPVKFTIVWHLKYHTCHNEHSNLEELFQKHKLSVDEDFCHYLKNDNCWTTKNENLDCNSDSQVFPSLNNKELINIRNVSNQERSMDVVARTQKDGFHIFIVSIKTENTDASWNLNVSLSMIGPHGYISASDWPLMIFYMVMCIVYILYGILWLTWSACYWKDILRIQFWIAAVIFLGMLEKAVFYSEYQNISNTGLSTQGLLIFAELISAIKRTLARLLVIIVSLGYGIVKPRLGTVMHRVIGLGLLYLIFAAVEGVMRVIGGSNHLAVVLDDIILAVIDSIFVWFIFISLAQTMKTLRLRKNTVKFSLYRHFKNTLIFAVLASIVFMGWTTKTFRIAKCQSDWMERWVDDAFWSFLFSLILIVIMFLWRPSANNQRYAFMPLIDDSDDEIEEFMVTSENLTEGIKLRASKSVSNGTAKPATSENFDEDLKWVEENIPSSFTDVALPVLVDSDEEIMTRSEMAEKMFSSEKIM
active: [1] 0.529
inactive: [2] 0.02 | [3] 0.075 | [4] 0.001 | [5] 0.038

TIMELESS (UniProt Q9UNS1)
inactive: [1] -0.013 | [2] 0.011 | [3] 0.01 | [4] 0.012 | [5] 0.02

TK1 (UniProt K7ERV3)
inactive: [1] -0.044 | [2] 0.007 | [3] -0.017 | [4] -0.002 | [5] -0.037

UBE2D1 (UniProt P51668)
inactive: [1] 0.056 | [2] 0.066 | [3] 0.02 | [4] -0.082 | [5] 0.016

TMEM199 (UniProt Q8N511)
inactive: [1] 0.005 | [2] -0.002 | [3] 0.07 | [4] -0.046 | [5] -0.029

TRIM65 (UniProt Q6PJ69)
inactive: [1] 0.051 | [2] -0.085 | [3] -0.016 | [4] 0.012 | [5] 0.039

UBE2H (UniProt P62256)
inactive: [1] 0.024 | [2] 0.02 | [3] 0.012 | [4] -0.046 | [5] 0.095

UBE3B (UniProt Q7Z3V4)
inactive: [1] -0.085 | [2] -0.144 | [3] -0.047 | [4] -0.045 | [5] 0.078

TIMM44 (UniProt O43615)
inactive: [1] -0.062 | [2] 0 | [3] 0.034 | [4] -0.035 | [5] -0.003

UCHL5 (UniProt Q5LJA9)
inactive: [1] 0.002 | [2] -0.059 | [3] -0.022 | [4] -0.251 | [5] 0.133

TPM3 (UniProt P06753)
Chain of UniProt P06753 (P06753 whole entry, looked up): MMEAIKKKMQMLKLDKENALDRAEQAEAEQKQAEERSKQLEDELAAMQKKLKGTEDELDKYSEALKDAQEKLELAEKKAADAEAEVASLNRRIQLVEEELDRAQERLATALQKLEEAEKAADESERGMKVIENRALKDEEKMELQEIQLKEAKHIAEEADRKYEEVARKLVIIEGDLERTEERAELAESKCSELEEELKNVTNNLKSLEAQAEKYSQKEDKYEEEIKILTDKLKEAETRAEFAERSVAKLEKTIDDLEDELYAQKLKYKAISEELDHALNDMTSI
inactive: [1] -0.018 | [2] 0.008 | [3] -0.018 | [4] 0.015 | [5] 0.057

TBC1D20 isoform 3 (UniProt Q96BZ9)
inactive: [1] -0.08 | [2] -0.07 | [3] 0.005 | [4] -0.007 | [5] 0.015

TUBAL3 (UniProt A6NHL2)
inactive: [1] -0.034 | [2] -0.051 | [3] 0.045 | [4] -0.189 | [5] -0.255

TRADD (UniProt Q15628)
Chain of UniProt Q15628 (Q15628 whole entry, looked up): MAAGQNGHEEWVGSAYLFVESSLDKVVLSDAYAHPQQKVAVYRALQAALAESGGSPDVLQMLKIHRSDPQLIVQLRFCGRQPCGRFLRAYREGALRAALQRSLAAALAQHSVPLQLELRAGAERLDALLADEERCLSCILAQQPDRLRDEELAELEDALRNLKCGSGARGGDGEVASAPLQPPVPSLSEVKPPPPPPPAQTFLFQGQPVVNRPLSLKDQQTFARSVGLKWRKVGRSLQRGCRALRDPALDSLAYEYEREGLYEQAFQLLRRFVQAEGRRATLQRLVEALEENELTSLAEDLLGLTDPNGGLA
inactive: [1] -0.051 | [2] -0.016 | [3] 0.112 | [4] 0.05 | [5] 0.033

TPX2 (UniProt Q9ULW0)
inactive: [1] 0.04 | [2] -0.006 | [3] 0.008 | [4] -0.003 | [5] 0

TTL (UniProt Q8NG68)
Chain of UniProt Q8NG68 (Q8NG68 whole entry, looked up): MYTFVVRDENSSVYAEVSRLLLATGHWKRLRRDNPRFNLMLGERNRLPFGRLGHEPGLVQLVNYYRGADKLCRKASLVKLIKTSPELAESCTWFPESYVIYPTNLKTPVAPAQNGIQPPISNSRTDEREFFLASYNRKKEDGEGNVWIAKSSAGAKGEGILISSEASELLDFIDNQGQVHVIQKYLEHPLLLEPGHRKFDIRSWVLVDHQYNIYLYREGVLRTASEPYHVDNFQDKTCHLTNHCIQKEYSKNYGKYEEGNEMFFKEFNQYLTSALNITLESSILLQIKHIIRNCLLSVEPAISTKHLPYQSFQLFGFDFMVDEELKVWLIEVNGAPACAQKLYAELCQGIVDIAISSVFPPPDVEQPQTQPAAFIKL
inactive: [1] 0.004 | [2] -0.029 | [3] 0.145 | [4] 0.014 | [5] 0.104

TRA2A (UniProt Q13595)
inactive: [1] -0.076 | [2] 0.065 | [3] 0.034 | [4] -0.054 | [5] 0.004

TBC1D23 (UniProt Q9NUY8)
inactive: [1] 0.007 | [2] 0.01 | [3] -0.017 | [4] 0.016 | [5] -0.024

TSFM (UniProt P43897)
inactive: [1] 0.006 | [2] 0.007 | [3] 0.027 | [4] 0.066 | [5] -0.092

UBP1 (UniProt Q9NZI7)
inactive: [1] 0.082 | [2] -0.057 | [3] -0.018 | [4] 0.009 | [5] 0.056

UBR1 (UniProt Q8IWV7)
Chain of UniProt Q8IWV7 (Q8IWV7 whole entry, looked up): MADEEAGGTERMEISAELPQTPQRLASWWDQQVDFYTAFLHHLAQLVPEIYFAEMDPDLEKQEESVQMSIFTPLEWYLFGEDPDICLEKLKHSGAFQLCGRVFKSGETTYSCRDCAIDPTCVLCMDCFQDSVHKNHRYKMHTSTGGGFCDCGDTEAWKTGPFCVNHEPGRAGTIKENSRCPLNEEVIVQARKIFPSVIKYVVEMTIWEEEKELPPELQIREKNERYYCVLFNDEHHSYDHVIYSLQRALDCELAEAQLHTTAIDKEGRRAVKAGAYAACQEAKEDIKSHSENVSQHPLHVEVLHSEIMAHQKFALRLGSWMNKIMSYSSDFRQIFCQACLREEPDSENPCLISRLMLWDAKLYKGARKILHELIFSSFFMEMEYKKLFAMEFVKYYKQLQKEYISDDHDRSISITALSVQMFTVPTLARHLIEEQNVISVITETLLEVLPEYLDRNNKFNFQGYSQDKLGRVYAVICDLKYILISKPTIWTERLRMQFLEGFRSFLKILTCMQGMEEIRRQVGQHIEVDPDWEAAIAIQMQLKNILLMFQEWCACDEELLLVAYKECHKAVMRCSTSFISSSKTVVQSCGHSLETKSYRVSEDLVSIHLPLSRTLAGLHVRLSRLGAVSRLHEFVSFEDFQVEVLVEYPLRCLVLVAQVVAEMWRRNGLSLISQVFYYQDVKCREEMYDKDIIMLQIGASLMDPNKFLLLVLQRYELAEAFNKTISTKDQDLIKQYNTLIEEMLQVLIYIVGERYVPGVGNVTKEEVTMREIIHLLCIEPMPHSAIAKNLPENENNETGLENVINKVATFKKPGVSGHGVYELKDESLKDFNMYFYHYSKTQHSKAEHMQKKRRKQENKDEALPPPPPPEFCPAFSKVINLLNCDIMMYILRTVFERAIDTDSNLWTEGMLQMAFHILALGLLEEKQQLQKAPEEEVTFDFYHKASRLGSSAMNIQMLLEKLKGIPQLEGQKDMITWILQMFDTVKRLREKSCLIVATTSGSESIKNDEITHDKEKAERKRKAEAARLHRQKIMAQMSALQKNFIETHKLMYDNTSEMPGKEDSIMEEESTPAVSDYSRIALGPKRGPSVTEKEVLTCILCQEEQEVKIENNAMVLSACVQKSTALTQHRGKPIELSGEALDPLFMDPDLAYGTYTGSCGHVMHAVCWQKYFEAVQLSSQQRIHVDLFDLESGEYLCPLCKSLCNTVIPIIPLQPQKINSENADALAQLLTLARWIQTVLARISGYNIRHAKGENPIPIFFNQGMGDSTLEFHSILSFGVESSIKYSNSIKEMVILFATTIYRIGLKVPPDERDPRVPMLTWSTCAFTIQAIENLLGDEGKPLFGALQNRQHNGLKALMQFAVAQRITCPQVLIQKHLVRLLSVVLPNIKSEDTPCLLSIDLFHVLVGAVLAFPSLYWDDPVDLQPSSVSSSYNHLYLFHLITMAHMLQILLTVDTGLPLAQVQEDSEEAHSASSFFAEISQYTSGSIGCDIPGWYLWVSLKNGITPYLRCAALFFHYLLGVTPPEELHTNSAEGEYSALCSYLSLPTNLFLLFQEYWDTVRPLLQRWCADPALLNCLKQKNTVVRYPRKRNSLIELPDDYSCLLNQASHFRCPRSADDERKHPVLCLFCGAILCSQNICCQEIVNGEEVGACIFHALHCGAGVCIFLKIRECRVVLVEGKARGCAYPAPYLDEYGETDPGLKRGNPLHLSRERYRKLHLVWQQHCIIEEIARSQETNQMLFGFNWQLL
inactive: [1] -0.032 | [2] 0.002 | [3] -0.026 | [4] 0.026 | [5] 0

UBXN6 (UniProt Q9BZV1)
inactive: [1] -0.03 | [2] 0.027 | [3] 0.03 | [4] 0.022 | [5] 0.031

TTC12 isoform 2 (UniProt Q9H892)
inactive: [1] -0.123 | [2] -0.131 | [3] 0.033 | [4] 0.044 | [5] 0.058

TPM1 isoform 4 (UniProt P09493)
inactive: [1] -0.008 | [2] -0.012 | [3] 0 | [4] 0.003 | [5] 0.056

TRAPPC10 (UniProt P48553)
inactive: [1] -0.014 | [2] -0.015 | [3] 0.033 | [4] -0.004 | [5] -0.012

TBC1D8B (UniProt Q0IIM8)
inactive: [1] -0.086 | [2] -0.078 | [3] -0.038 | [4] -0.013 | [5] -0.101

UBAP2 (UniProt Q5T6F2)
inactive: [1] -0.019 | [2] -0.003 | [3] -0.008 | [4] -0.022 | [5] -0.119

TYMS (UniProt P04818)
Chain of UniProt P04818 (P04818 whole entry, looked up): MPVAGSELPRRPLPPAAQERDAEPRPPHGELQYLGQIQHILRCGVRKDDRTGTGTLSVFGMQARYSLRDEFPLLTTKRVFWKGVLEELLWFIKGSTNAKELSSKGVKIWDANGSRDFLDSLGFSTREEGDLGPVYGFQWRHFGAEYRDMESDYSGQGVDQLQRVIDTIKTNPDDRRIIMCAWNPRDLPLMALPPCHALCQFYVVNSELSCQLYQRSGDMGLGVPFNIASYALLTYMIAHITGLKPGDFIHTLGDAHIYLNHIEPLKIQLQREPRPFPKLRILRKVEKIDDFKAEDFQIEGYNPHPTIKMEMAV
inactive: [1] -0.005 | [2] 0.02 | [3] -0.005 | [4] 0.012 | [5] 0.014

TK1 (UniProt P04183)
Chain of UniProt P04183 (P04183 whole entry, looked up): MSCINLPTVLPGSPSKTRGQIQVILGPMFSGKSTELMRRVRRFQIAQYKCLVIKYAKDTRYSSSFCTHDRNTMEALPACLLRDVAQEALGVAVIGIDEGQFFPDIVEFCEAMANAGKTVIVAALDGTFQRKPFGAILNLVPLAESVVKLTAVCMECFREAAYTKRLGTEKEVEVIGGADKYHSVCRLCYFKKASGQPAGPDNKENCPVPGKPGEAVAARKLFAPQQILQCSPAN
inactive: [1] 0.006 | [2] 0.037 | [3] -0.017 | [4] -0.045 | [5] -0.116

TUBA1B (UniProt P68363)
inactive: [1] -0.006 | [2] 0.014 | [3] 0.004 | [4] 0.015 | [5] -0.03

UBE3C (UniProt Q15386)
inactive: [1] -0.027 | [2] -0.04 | [3] 0.127 | [4] 0.066 | [5] 0.039

TTLL12 (UniProt Q14166)
inactive: [1] -0.004 | [2] 0.013 | [3] 0.011 | [4] 0.015 | [5] 0.033

TP53RK (UniProt Q96S44)
Chain of UniProt Q96S44 (Q96S44 whole entry, looked up): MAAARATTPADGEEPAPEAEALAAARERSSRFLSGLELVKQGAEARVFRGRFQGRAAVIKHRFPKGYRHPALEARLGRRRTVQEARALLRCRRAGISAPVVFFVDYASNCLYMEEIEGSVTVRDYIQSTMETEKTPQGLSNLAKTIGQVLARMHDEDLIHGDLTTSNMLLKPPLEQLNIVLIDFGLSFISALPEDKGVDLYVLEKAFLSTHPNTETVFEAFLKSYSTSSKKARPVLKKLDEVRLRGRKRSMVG
inactive: [1] 0.013 | [2] 0.021 | [3] -0.003 | [4] 0.073 | [5] 0.09

TLE3 isoform 4 (UniProt Q04726)
inactive: [1] 0.01 | [2] -0.033 | [3] 0.024 | [4] 0.025 | [5] 0.007

TRIP12 isoform 2 (UniProt Q14669)
inactive: [1] -0.043 | [2] 0.07 | [3] -0.018 | [4] 0 | [5] 0.062

TMEM70 (UniProt Q9BUB7)
inactive: [1] -0.029 | [2] 0.045 | [3] 0.021 | [4] 0.013 | [5] -0.083

TMEM263 (UniProt Q8WUH6)
inactive: [1] -0.286 | [2] -0.048 | [3] 0.211 | [4] -0.138 | [5] -0.073

TECR (UniProt Q9NZ01)
inactive: [1] -0.131 | [2] 0.083 | [3] 0.015 | [4] 0.017 | [5] 0.046

TLK2 isoform 2 (UniProt Q86UE8)
inactive: [1] 0.014 | [2] -0.027 | [3] 0.033 | [4] -0.015 | [5] -0.075

TRIM33 (UniProt H0Y612)
inactive: [1] -0.042 | [2] 0.008 | [3] 0.05 | [4] 0.021 | [5] 0.098

TOX4 (UniProt O94842)
inactive: [1] -0.011 | [2] 0.001 | [3] -0.021 | [4] -0.019 | [5] -0.146

UCHL5 isoform 3 (UniProt Q9Y5K5)
inactive: [1] -0.001 | [2] 0.033 | [3] 0.01 | [4] 0.015 | [5] 0.029

UBA1 (UniProt P22314)
inactive: [1] -0.018 | [2] 0.043 | [3] 0 | [4] 0.045 | [5] 0.04

TUBA1C (UniProt Q9BQE3)
inactive: [1] 0.043 | [2] 0.03 | [3] 0.023 | [4] 0.003 | [5] -0.006

TUBA4A (UniProt P68366)
inactive: [1] -0.068 | [2] 0.013 | [3] 0.03 | [4] -0.024 | [5] 0.019

UBE4A isoform 2 (UniProt Q14139)
inactive: [1] -0.016 | [2] -0.041 | [3] 0.003 | [4] 0.043 | [5] 0.051

TTI1 (UniProt O43156)
inactive: [1] -0.004 | [2] -0.011 | [3] -0.004 | [4] 0.034 | [5] 0.051

TUBGCP4 (UniProt Q9UGJ1)
inactive: [1] -0.005 | [2] 0.019 | [3] 0.012 | [4] -0.027 | [5] -0.007

TUT4 (UniProt Q5TAX3)
inactive: [1] -0.032 | [2] -0.024 | [3] 0.035 | [4] 0.009 | [5] -0.021

UBL4A (UniProt P11441)
inactive: [1] -0.029 | [2] -0.003 | [3] -0.017 | [4] 0.142 | [5] 0.073
